Results published in PubChem BioAssay (EPA / NIEHS).
Activity calls are given as the source filed them. How the source made its calls: active means hit-call score of the fitted dose curve at least 0.9, where 1 is the maximum; inactive means score below 0.9.

Each molecule was assayed on Nuclear factor NF-kappa-B p105 subunit (Homo sapiens) (UniProt P19838) (assay: LTEA_HepaRG_NFKB1: Life Technologies and Expression Analysis (LTEA) Assay for Nuclear Factor Kappa B Subunit 1 (NFKB1) using HepaRG (AID 2283521;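 on outcome: TaqMan qRT-PCR transcript normalised to ACTB GAPDH and POLR2A housekeeping genes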)). Conditions: mRNA level, 48 h; actives raise or lower the signal.
Protocol: LTEA_HepaRG is a cell based, multiplexed-readout assay that uses HepaRG, a human liver cell line, with measurements taken at 48 hours after chemical dosing on a 96-well plate.LTEA_HepaRG_NFKB1 is one of 102 assay component(s) measured in the LTEA HepaRG cell culture assay. It is a marker of Cell proliferation, survival, death.Data from the assay component LTEA_HepaRG_NFKB1 was analyzed into 1 endpoint. This assay endpoint, LTEA_HepaRG_NFKB1, was analyzed with bidirectional fitting relative to DMSO as the negative control and baseline of activity. Using a type of inducible reporter, measures of mRNA induction for gain or loss-of-signal activity can be used to understand regulation of transcription factor activity. To generalize the intended target to other relatable targets, this assay endpoint is annotated to the dna binding intended target family, where the subfamily is NF-kappa B.
A total of 1060 chemcials from the ToxCast library were tested in eight-point concentration-response experiments. Cell culture and cytotoxicity assays were conducted at Thermo Fisher Scientific's Custom Services facility (Madison, WI). A single lot of human HepaRG cells (Thermo Fisher Scientific, Frederick, MD) was used for the cell culture experiments. 96-well format collagen type I coated plates of human HepaRG cells were prepared using established methods. Briefly, cryopreserved HepaRG cells were thawed, plated at a density of approximately 100,000 cells/well in HepaRG Thaw, Plate, and General Purpose media (HPRG770, Thermo Fisher Scientific), and incubated for 48 hours. 0.5% DMSO was selected as vehicle control to balance the requisite need of DMSO in HepaRG cultures to maintain differentiation (for example, baseline metabolism, proportions of hepatocytes vs. cholangiocytes), while enabling further hepatic receptor pathway activation (for example, PXR and CAR) in response to chemical exposure. 48 hours after plating, the culture medium was replaced with HepaRG Serum-Free Incudtion Media. Cells were exposed to each test chemical in duplicate and maintained in CO2 incubators for another 48 hours. Chemical plates were thawed to room temperature and 200x concentrations of treatment groups were prepared. 8-point conentration-reponse curves were made with the highest exposure at 100 uM, followed by half-log dilutions, all in 0.5% DMSO. Each test plate contained variouse controls, induction positive controls (1mM phenobarbital), cytotoxicity positive controls ([…] aflatoxin B1), vehicle controls (0.5% DMSO), and total lysis controls (0.5% DMSO). Cell morphology images were taken using an Essen IncuCyte FLR automated microscope, with six 96-well plates imaged in about 24 minutes. Images were captured and exported and JPEG files. Spent culture media was transfered to black-well plates for the LDH assay, and remaining media was sorted at -80 C for later use. Cells were treated with RLT buffer and frozen until shipped for gene expression analysis. Total RNA was isolated from the cell suspension in 75 uL of Buffer RLT (Qiagen, Germantown, MD 20874) by Quintiles/Expression Analysis (Durham, NC) using a custom isolation procedure. Total RNA from each plate well was transferred to a preamplification plate. Fluidigm's 96.96 Dynamic ArrayTM (Fluidigm, Amsterdam, the Netherlands) technology was used for gene expression analyses by quantitative reverse transcription polymerase chain reaction (qRT-PCR, performed by Quintiles/Expression Analysis, Durham, NC)89. Standard TaqManTM Assays (Applied Biosystems/ThermoFisher Scientific, Foster City, CA) were used to assess the expression of 93 genes selected based on their selectivity and sensitivity to important hepatic receptors known to be modulated by environmental chemicals; importance in human hepatocyte functionality; and hepatotoxicity. […]

Chain of Nuclear factor NF-kappa-B p105 subunit (Homo sapiens) (P19838 whole entry, looked up): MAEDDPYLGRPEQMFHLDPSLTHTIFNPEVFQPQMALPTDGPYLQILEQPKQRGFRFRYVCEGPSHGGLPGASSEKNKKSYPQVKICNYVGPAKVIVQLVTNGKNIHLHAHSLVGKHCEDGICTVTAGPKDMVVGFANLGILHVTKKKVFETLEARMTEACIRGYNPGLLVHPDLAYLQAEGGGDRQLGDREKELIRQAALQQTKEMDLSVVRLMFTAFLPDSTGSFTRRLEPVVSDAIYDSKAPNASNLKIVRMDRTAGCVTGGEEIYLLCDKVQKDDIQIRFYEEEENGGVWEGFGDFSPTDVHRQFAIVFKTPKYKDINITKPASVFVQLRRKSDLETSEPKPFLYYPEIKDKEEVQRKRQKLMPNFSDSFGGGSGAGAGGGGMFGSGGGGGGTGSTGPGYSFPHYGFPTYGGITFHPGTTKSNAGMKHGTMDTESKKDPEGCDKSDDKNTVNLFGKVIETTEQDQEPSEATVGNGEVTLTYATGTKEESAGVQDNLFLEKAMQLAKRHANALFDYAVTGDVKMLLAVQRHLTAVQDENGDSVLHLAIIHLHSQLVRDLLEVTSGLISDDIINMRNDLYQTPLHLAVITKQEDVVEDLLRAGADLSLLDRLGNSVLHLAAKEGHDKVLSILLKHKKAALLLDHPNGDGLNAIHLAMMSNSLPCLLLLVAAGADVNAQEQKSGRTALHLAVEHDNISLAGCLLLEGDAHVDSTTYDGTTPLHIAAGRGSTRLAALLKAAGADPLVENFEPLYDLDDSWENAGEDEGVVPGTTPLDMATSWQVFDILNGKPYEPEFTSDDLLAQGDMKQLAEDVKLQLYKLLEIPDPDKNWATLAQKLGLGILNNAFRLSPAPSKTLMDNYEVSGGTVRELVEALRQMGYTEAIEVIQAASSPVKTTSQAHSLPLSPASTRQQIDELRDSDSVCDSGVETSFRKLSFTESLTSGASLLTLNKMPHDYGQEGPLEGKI

| SMILES | outcome | AC50 |
| --- | --- | --- |
| CCCCCCCCCC | inactive |  |
| CCN(CC)C(=S)SSC(=S)N(CC)CC | inactive |  |
| CCCCC(CC)C(=O)OCCOCCOCCOC(=O)C(CC)CCCC (stereo not given) | inactive |  |
| CCCCCOC(C)=O | inactive |  |
| CC(C)CC(C)O (stereo not given) | inactive |  |
| O=C(NO)C1(NS(=O)(=O)c2ccc(Oc3ccc(F)cc3)cc2)CCOCC1 | inactive |  |
| NC(=O)NN=Cc1ccc([N+](=O)[O-])o1 | inactive |  |
| COc1cc2c(c(OC)c1OC)-c1ccc(OC)c(=O)cc1[C@@H](NC(C)=O)CC2 | inactive |  |
| CCc1ccc(O)c(C(C)(C)C)c1 | inactive |  |
| CCCCCCCCCCCCCCO | inactive |  |
| CC[C@H](C)C(=O)O[C@H]1C[C@H](O)C=C2C=C[C@H](C)[C@H](CC[C@@H](O)C[C@@H](O)CC(=O)O)[C@H]21 | inactive |  |
| CCCCN1C(=O)[C@@H]([C@H](O)C2CCCCC2)NC(=O)C12CCN(Cc1ccc(Oc3ccc(C(=O)O)cc3)cc1)CC2 | inactive |  |
| CCCOc1ccc(S(=O)(=O)N2CCN(CC)CC2)cc1-c1nc2c(CC)n(Cc3ccccn3)nc2c(=O)[nH]1 | inactive |  |
| NC(N)=O | inactive |  |
| O=C(O)c1cccc(C[C@@H]2COc3ccc(OCc4nc5cc(F)ccc5s4)cc3[C@@H]2O)c1 | inactive |  |
| Cn1c(=O)c2[nH]cnc2n(C)c1=O | inactive |  |
| OC[C@H]1O[C@@](CO)(O[C@H]2O[C@H](CO)[C@@H](O)[C@H](O)[C@H]2O)[C@@H](O)[C@@H]1O | inactive |  |
| CCCCOC(=O)c1ccccc1 | inactive |  |
| CCCCCCOC(=O)CC(CC(=O)OCCCCCC)(OC(=O)CCC)C(=O)OCCCCCC | inactive |  |
| NC(=O)N1c2ccccc2C=Cc2ccccc21 | inactive |  |

| SMILES | outcome | AC50 |
| --- | --- | --- |
| OCCOCCOCCO | inactive |  |
| CCn1nc(C)c2c1C(=O)NCC(c1ccc(O)cc1)=N2 | inactive |  |
| c1ccc2cc3ccccc3cc2c1 | inactive |  |
| OC(CCl)CCl | inactive |  |
| OC(Cn1cncn1)(Cn1cncn1)c1ccc(F)cc1F | inactive |  |
| Cc1ccc(S(=O)(=O)NC(=O)NN2CCCCCC2)cc1 | inactive |  |
| CC(C)CCCCCCOC(=O)C1CCCCC1C(=O)OCCCCCCC(C)C (stereo not given) | inactive |  |
| CC(=O)c1ccccc1 | inactive |  |
| O=C(O)[C@H](O)[C@@H](O)C(=O)O | inactive |  |
| COS(C)(=O)=O | inactive |  |
| CCCCCCCC/C=C\CCCCCCCC(=O)OC[C@@H](O)[C@H]1OC[C@H](O)[C@H]1O | inactive |  |
| C=CCc1cc(S(=O)(=O)c2ccc(O)c(CC=C)c2)ccc1O | inactive |  |
| C[C@@H](Oc1ccc(CNC(=O)c2cccnc2Oc2ccc3c(c2)OCO3)c(F)c1)C(=O)O | inactive |  |
| NNC(=O)c1ccncc1 | inactive |  |
| Cc1nc(-c2ccccn2)ncc1C(=O)Nn1cc(C)c2cc(F)ccc21 | inactive |  |
| CCCC(CCC)C(=O)O | inactive |  |
| COc1cc(C(C)C)c2c(c1)S(=O)(=O)N(COc1cc(=O)n3cccc(OCCN4CCCCC4)c3n1)C2=O | inactive |  |
| NC(=O)N(O)[C@@H]1COc2cc(OCc3ccccc3)ccc21 | inactive |  |
| Cn1cc[nH]c1=S | inactive |  |
| Cc1nccn1-c1ccc(Sc2cccc(C3(C(N)=O)CCOCC3)c2)cc1 |  | 3.18 µM (active) |
